Screening results as filed in PubChem BioAssay.
SMN2 splice up: qHTS Assay for Enhancers of SMN2 Splice Variant Expression. HEK293 SMN2-luciferase splicing reporter, luminescence, 30-36 h. Potency, µM (series often up to 46.1 µM), inactives show at the top dose activity change, positive = activation, hits mostly activators. 210,000 tested, 2.8% active. AID 1458, 2008; further: % of control where 0% means no effect; nearly all actives have a fitted effect of over 55% in size
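HEK293 cells carry an SMN2 minigene-luciferase reporter in which exon 7 inclusion puts luciferase in frame. Cells were seeded at 2000 cells/well, attached for 10-12 hours, then exposed to compounds for 30-36 hours at 37C before ONE-Glo luminescence.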
ELG1 genotoxic: qHTS screen for small molecules that induce genotoxicity in human embryonic kidney (HEK293T) cells expressing luciferase-tagged ELG1 | Potency, µM (titrated, usually from 46 µM), without a hit: top-dose activity change, positive = activation, usual class: activators | 330,000 tested, 1.3% active | HEK293T ELG1-luciferase reporter, luminescence, 16 h | AID 504466, 2011; further: % of control where 0% means no effect; nearly all actives have a fitted effect of over 60% in size
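Quantitative HTS format in 1536-well plates. HEK293T ELG1-luciferase reporter cells receive test compound and are incubated 16 hr at 37 °C, 5% CO2; ONE-Glo added, 30 min room temperature, then luminescence read.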
FLuc counter: qHTS profiling assay for firefly luciferase inhibitor/activator using purifed enzyme and Km concentrations of substrates (counterscreen for miR-21 project); Potency, µM (series often up to 57.5 µM), for inactives: at the top dose activity change, negative = inhibition, most hits filed as inhibitors; Luciferin 4-monooxygenase (Photinus pyralis), P08659; purified FLuc, Km substrates, luminescence inhibition; 360,000 tested, 6.9% active;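 further: plate controls were vehicle for no effect and reference inhibitor for full effect; nearly all actives have a fitted effect of over 55% in size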
Target sequence (P08659 whole entry, looked up): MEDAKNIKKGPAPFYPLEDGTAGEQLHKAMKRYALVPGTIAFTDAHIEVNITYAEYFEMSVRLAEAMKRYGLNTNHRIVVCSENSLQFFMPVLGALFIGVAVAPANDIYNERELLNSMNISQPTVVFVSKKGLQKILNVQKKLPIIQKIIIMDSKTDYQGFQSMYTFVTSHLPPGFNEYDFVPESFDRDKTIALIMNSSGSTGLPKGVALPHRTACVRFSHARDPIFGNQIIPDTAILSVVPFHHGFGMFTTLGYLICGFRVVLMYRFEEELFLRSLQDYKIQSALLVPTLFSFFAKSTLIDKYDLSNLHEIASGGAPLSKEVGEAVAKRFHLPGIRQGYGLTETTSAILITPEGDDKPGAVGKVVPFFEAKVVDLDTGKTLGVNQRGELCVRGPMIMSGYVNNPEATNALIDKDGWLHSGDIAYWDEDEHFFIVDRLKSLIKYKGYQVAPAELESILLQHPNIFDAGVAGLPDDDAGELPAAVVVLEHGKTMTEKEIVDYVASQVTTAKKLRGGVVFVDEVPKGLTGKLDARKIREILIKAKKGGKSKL
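Purified P. pyralis luciferase (10nM final) with 10uM D-luciferin and 10uM ATP (Km levels) in 50mM Tris acetate pH 7.5, 10mM Mg acetate, 0.01% Tween-20, 0.05% BSA; qHTS 6-point titration, ~60 µM downward; luminescence read.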
Luc counter: Counterscreen for Luciferase (Kinase-Glo TM) Inhibition. Kinase-Glo luciferase, ATP luminescence, 8 min. Luciferin 4-monooxygenase (Photuris pensylvanica), Q27757. 200,000 tested, 0.28% active. AID 1379, 2008. Potency, µM (series often up to 38.3 µM), for the others: at the highest dose activity change, negative = inhibition, usual class: inhibitors; further: on the % scale 0 is the no-effect control and ±100 the full control effect; nearly all actives have a fitted effect of over 60% in size
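Substrate mix (final 50 mM imidazole pH 7.2, 50 mM KCl, 7 mM MgCl2, 10 uM ATP, 0.01% Tween 20, 0.05% BSA) plus pin-tool compound, then Kinase-Glo detection mix; 8 min ambient, luminescence read.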
Rab9 promoter act: qHTS Assay for Rab9 Promoter Activators; Potency, µM (titrated, usually from 9.22 µM), for the others: at the highest dose activation, negative = inhibition, usual class: activators; 320,000 tested, 2.8% active; Huh7 Rab9 promoter-luciferase reporter, luminescence, 24 h; further: % of control where 0% means no effect; nearly all actives have a fitted effect of over 60% in size
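Stable Rab9-luc Huh7, 1500 cells/well, 2 h settle; cmpd in DMSO, 24 h, 37 °C/5% CO2; luciferase reagent 10 min RT; luminescence.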
NPC1 promoter act: qHTS Assay for NPC1 Promoter Activators; Huh7 NPC1 promoter luciferase reporter, 24 h; Potency, µM (highest dose often 9.22 µM), for the others: at the top dose activation, actives largely listed as activators; 320,000 tested, 2.4% active; AID 485313, 2010; further: % of control where 0% means no effect; nearly all actives have a fitted effect of over 60% in size
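Luminescence read-out of NPC1 promoter-driven luciferase in stably transfected Huh7 cells; compounds delivered in DMSO and left 24 h at 37C, 5% CO2, qHTS titration format.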
Starred values were filed as active, the others as inactive. The list is not random: actives were taken first. Their share in the collection is about 7.5%. The call rests on the fitted dose curve; in most records, active means well fitted curve in the direction sought with a large enough effect; inconclusive means small, poorly fitted or top-dose-only effect, or another doubt; inactive means no such curve, though single readings can be large; an effect the other way counts as inactive or inconclusive. Potency means the concentration at half of the fitted maximal effect.

CCC1CCc2sc(C(=O)NNC(=O)c3ccncc3)cc2C1 (stereo unspecified) was read as ELG1 genotoxic -0.5%, FLuc counter 16.9µM*, Rab9 promoter act -4.1% and NPC1 promoter act 1.0%.
For COc1ccc2oc(=O)c(-c3cn4ccc(C)cc4n3)cc2c1 the results were SMN2 splice up -9.9%, ELG1 genotoxic 20.6µM*, FLuc counter inconclusive, Luc counter -4.3%, Rab9 promoter act 3.16µM* and NPC1 promoter act inconclusive.
`N/C(=N\OC(=O)c1cccs1)c1cccnc1` gave ELG1 genotoxic inconclusive, FLuc counter 8.49µM*, Rab9 promoter act 0.4% and NPC1 promoter act 1.4%.
For CC(C)NC(=O)C1=CC(c2ccc3c(c2)OCO3)=NS(=O)(=O)N1C the results were FLuc counter -14.0%.
For CC(C)c1cc(C(=O)NCCc2ccccc2)no1 the results were ELG1 genotoxic inconclusive, FLuc counter 16.9µM*, Luc counter 0.2%, Rab9 promoter act 2.24µM* and NPC1 promoter act 3.16µM*.
For Cc1cnc(CNc2nc(-c3ccc(N(C)C)cc3)nc3ccccc23)cn1 the results were SMN2 splice up inconclusive and Luc counter -2.2%.
O=C(Nc1nc(-c2ccccn2)cs1)c1ccc(Cl)s1 was read as SMN2 splice up -66.2%, ELG1 genotoxic 17.2%, FLuc counter 16.9µM*, Luc counter 1.7%, Rab9 promoter act -0.7% and NPC1 promoter act 3.5%.
For CCCC(=O)Nc1cnc(NC(=O)c2cccc(F)c2)cc1C the results were SMN2 splice up 2µM*, ELG1 genotoxic 0.461µM*, FLuc counter 9.53µM*, Luc counter 7.08µM*, Rab9 promoter act 0.631µM* and NPC1 promoter act 0.447µM*.
Screening CCOc1cc(/C=N/O)cc(Br)c1OCC returned SMN2 splice up -39.7%, ELG1 genotoxic -1.0%, FLuc counter 0.8%, Luc counter 1.0%, Rab9 promoter act 0.8% and NPC1 promoter act -5.6%.
COC(=O)c1cc(NC(=O)c2cccc(F)c2)cc(C(=O)OC)c1 was read as SMN2 splice up -11.1%, ELG1 genotoxic -5.4%, FLuc counter inconclusive, Luc counter 1.9%, Rab9 promoter act -7.2% and NPC1 promoter act -1.1%.
Screening CS(=O)(=O)Nc1ccc(C2=NN(S(C)(=O)=O)C(c3ccc4c(c3)OCO4)C2)cc1 (stereo unspecified) returned SMN2 splice up 11.2µM*, ELG1 genotoxic inconclusive, FLuc counter 9.53µM*, Luc counter 14.4%, Rab9 promoter act 2.51µM* and NPC1 promoter act 3.16µM*.
For Clc1ccc(-c2cn3cc(Br)ccc3n2)cc1Cl the results were SMN2 splice up 2.24µM*, ELG1 genotoxic 0.82µM*, FLuc counter 0.213µM*, Luc counter -20.8%, Rab9 promoter act 2.24µM* and NPC1 promoter act 3.98µM*.
CCC1CCCCN1C(=O)CSc1nnc(-c2ccco2)o1 (stereo unspecified) was read as SMN2 splice up inconclusive, ELG1 genotoxic inconclusive, FLuc counter 15.1µM*, Luc counter 5.7%, Rab9 promoter act 3.16µM* and NPC1 promoter act inconclusive.
CC(=O)c1cccc(NS(=O)(=O)c2cccc(S(=O)(=O)c3ccc(Br)cc3)c2)c1 was read as SMN2 splice up -49.2% and FLuc counter inconclusive.
`CC(C)=NOC(=O)c1ccc(-c2ccccc2)cc1` gave SMN2 splice up inconclusive, ELG1 genotoxic 0.7%, FLuc counter 8.49µM*, Luc counter 0.8%, Rab9 promoter act -10.9% and NPC1 promoter act 0.0%.
`Cc1cccc(NC(=O)c2cccs2)n1` gave SMN2 splice up 20.8%, ELG1 genotoxic -44.3%, FLuc counter inconclusive, Luc counter -11.2%, Rab9 promoter act inconclusive and NPC1 promoter act inconclusive.
CCCCC[C@H](O)/C=C/C=C/C=C/[C@H](O)C/C=C\CCCC(=O)O was read as SMN2 splice up 4.5% and Luc counter 2.0%.
`Brc1ccc(OCCCOc2cccc3cccnc23)cc1` gave ELG1 genotoxic 6.6%, FLuc counter inconclusive, Rab9 promoter act 0.6% and NPC1 promoter act 0.6%.
COc1ccc(Cn2c(O)c(C=Nc3ccc(OC)cc3)c3ccccc3c2=O)cc1 was read as SMN2 splice up 22.1%, ELG1 genotoxic 0.8%, FLuc counter -2.3%, Luc counter -3.0%, Rab9 promoter act -0.8% and NPC1 promoter act -7.6%.
For CN(C)S(=O)(=O)c1ccc(C(=O)Nc2cccc(S(=O)(=O)NC3=NCCC3)c2)cc1 the results were ELG1 genotoxic -0.1%, FLuc counter -18.5%, Rab9 promoter act -2.6% and NPC1 promoter act -1.6%.
Cc1cc(=O)n2nc(N3CCC(C(=O)NCCCOC(C)C)CC3)sc2n1 was read as SMN2 splice up 6.9% and FLuc counter -1.6%.
O=[N+]([O-])c1ccc2[nH]c(O)c(N=Nc3ccc(F)cc3)c2c1 was read as ELG1 genotoxic 0.4%, FLuc counter 0.2%, Rab9 promoter act -1.7% and NPC1 promoter act 11.2%.
CCN(CC)C(=O)COc1ccc2c3c(c(=O)oc2c1C)CCCC3 was read as ELG1 genotoxic 0.4%, FLuc counter -2.1%, Rab9 promoter act -3.5% and NPC1 promoter act 0.2%.
For COc1ccc(OCc2cc(C(=O)O)c(C)o2)cc1 the results were ELG1 genotoxic 1.0%, FLuc counter 2.13µM*, Rab9 promoter act inconclusive and NPC1 promoter act inconclusive.
Screening COc1ccc(-n2nnnc2SCC(=O)NC(=O)Nc2ccc3c(c2)OCCO3)cc1 returned SMN2 splice up -15.9%, ELG1 genotoxic inconclusive, FLuc counter 19µM*, Luc counter 19.5%, Rab9 promoter act 27.3% and NPC1 promoter act 18.8%.
CCOC(=O)N1CCC(Nc2cc(C)nc3c(-c4ccccc4OC)c(C)nn23)CC1 was read as SMN2 splice up -30.2%, ELG1 genotoxic 11.9%, FLuc counter -1.1%, Luc counter 0.0%, Rab9 promoter act -2.9% and NPC1 promoter act -5.7%.
Cc1csc(SCC(=O)Nc2ccc3c(c2)OCCO3)n1 was read as SMN2 splice up inconclusive, ELG1 genotoxic inconclusive, FLuc counter 21.3µM*, Luc counter -0.3%, Rab9 promoter act inconclusive and NPC1 promoter act 25.4%.
